From the supplement of paper PMC12645437, “Orthogonal IMiD-Degron Pairs Induce Selective Protein Degradation in Cells” (ACS Chemical Biology, 2025)
In all, about 8,300 sequences were measured (“log2 fold change of degron read counts, EGFP-low vs EGFP+ sorted cells (limma voom), compound-induced degradation”: median about -1.1, highest 2% from about 3.2 on). The sample as a whole holds a higher share of the highest values than the screen did.

T1: CRBN, Q96SW2
T1 chain: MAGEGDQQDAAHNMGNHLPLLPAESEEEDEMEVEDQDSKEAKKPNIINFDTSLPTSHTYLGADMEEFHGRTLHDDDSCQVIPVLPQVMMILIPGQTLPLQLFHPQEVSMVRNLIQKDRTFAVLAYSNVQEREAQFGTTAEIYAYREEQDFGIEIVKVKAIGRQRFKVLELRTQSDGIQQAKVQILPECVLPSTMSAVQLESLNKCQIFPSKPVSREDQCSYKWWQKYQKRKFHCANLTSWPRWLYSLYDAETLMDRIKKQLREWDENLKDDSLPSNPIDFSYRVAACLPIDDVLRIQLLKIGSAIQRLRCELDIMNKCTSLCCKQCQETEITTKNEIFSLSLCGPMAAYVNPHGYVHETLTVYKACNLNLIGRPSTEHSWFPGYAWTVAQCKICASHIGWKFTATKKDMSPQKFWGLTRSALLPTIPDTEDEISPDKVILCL

B1: 46L_47M_49E_50I_52G_53F_54F_55C_67L_, Q9UKT9 (peptide)
chain: LMCEICGFFCTQKGNLLRHIKL
B2: 46F_47N_49E_50I_52G_53H_54G_55F_67L_, Q9UKT9 (peptide)
chain: FNCEICGHGFTQKGNLLRHIKL
B3: 46F_47T_49P_50V_52G_53A_54Q_55F_67L_, Q9UKT9 (peptide)
chain: FTCPVCGAQFTQKGNLLRHIKL
B4: 46F_47K_49P_50I_52G_53H_54L_55F_67L_, Q9UKT9 (peptide)
chain: FKCPICGHLFTQKGNLLRHIKL
B5: 46F_47T_49N_50V_52G_53A_54G_55F_67L_, Q9UKT9 (peptide)
chain: FTCNVCGAGFTQKGNLLRHIKL
B6: 46L_47Q_49E_50I_52G_53F_54D_55C_67L_, Q9UKT9 (peptide)
chain: LQCEICGFDCTQKGNLLRHIKL
B7: 46L_47T_49N_50Q_52G_53F_54Q_55C_67L_, Q9UKT9 (peptide)
chain: LTCNQCGFQCTQKGNLLRHIKL
B8: 46F_47R_49D_50I_52G_53A_54Y_55F_67L_, Q9UKT9 (peptide)
chain: FRCDICGAYFTQKGNLLRHIKL
B9: 46F_47A_49D_50I_52G_53A_54C_55F_67L_, Q9UKT9 (peptide)
chain: FACDICGACFTQKGNLLRHIKL
B10: 46F_47T_49D_50I_52G_53A_54C_55F_67L_, Q9UKT9 (peptide)
chain: FTCDICGACFTQKGNLLRHIKL
B11: 46F_47F_49D_50I_52G_53A_54C_55F_67L_, Q9UKT9 (peptide)
chain: FFCDICGACFTQKGNLLRHIKL
B12: 46F_47Y_49D_50I_52G_53A_54C_55F_67L_, Q9UKT9 (peptide)
chain: FYCDICGACFTQKGNLLRHIKL
B13: 46F_47H_49D_50I_52G_53A_54C_55F_67L_, Q9UKT9 (peptide)
chain: FHCDICGACFTQKGNLLRHIKL
B14: 46F_47C_49D_50I_52G_53A_54C_55F_67L_, Q9UKT9 (peptide)
chain: FCCDICGACFTQKGNLLRHIKL
B15: 46F_47S_49D_50I_52G_53A_54C_55F_67L_, Q9UKT9 (peptide)
chain: FSCDICGACFTQKGNLLRHIKL
B16: 46F_47Q_49D_50I_52G_53A_54C_55F_67L_, Q9UKT9 (peptide)
chain: FQCDICGACFTQKGNLLRHIKL
B17: 46F_47R_49D_50I_52G_53A_54C_55F_67L_, Q9UKT9 (peptide)
chain: FRCDICGACFTQKGNLLRHIKL
B18: 46F_47M_49D_50I_52G_53A_54C_55F_67L_, Q9UKT9 (peptide)
chain: FMCDICGACFTQKGNLLRHIKL
B19: 46F_47W_49D_50I_52G_53A_54C_55F_67L_, Q9UKT9 (peptide)
chain: FWCDICGACFTQKGNLLRHIKL

Molecular target: T1, CRBN, Q96SW2
Assay: log2 fold change of degron read counts, EGFP-low vs EGFP+ sorted cells (limma voom), compound-induced degradation; higher = more compound-induced degradation of the degron-EGFP fusion; degrons are variants of IKZF1/3 zinc finger 2; compound dose not given here
Conditions: Jurkat, 18 h
[1] = compound: compound 19 (5-tert-butyl-thalidomide)
[2] = compound: compound 22 (5-morpholino-thalidomide)
[3] = compound: compound 33 (diphenyl IMiD analogue)
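Note: pooled lentiviral library of zinc finger degron-EGFP fusions in mCherry-positive Jurkat cells, FACS-sorted after compound exposure, with degron abundance counted by next-generation sequencing.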

Row | Sequence | log2 fold change of degron read counts [1] | log2 fold change of degron read counts [2] | log2 fold change of degron read counts [3] | log2 fold change of degron read counts (compound: thalidomide)
1 | B1 | -0.461 | -0.234 | 1.75 | 0.617
2 | B2 | -2.44 | -2.67 | -3.6 | -2.95
3 | B3 | 0.0342 | 2.63 | 2.78 | 2.72
4 | B4 | -2.52 | -3 | -3.86 | -2.43
5 | B5 | -0.827 | -0.181 | 0.811 | 0.259
6 | B6 | -2.82 | -2.45 | -2.23 | -1.2
7 | B7 | -2.38 | -2.53 | -1.48 | -1.47
8 | B8 | -1.87 | -1.92 | -0.0846 | 0.62
9 | B9 | 2.85 | 0.596 | -0.194 | -1.27
10 | B10 | 1.04 | 1.6 | 1.21 | 0.886
11 | B11 | 3.31 | 3.14 | 1.33 | -1.14
12 | B12 | 3.33 | 3.42 | 1.9 | -0.704
13 | B13 | 1.53 | 1.18 | -0.205 | -1.25
14 | B14 | 1.6 | 1.36 | 1.87 | 0.543
15 | B15 | 1.95 | 1.34 | 1.4 | -0.055
16 | B16 | -0.256 | 2.12 | 1.17 | 3.3
17 | B17 | -1.25 | -1.11 | 1.03 | 0.116
18 | B18 | -1.13 | -0.637 | 1.57 | -0.555
19 | B19 | 3.31 | 3.65 | 1.33 | -0.4
